PubChem BioAssay AID624170 (National Center for Advancing Translational Sciences (NCATS), 2012)
The whole screen tested about 410,000 compounds, of which about 850 (0.21%) were called active. About 2% were inconclusive and are not listed. Calls follow the shape of the dose curve; as a rule, active = well fitted inhibition curve with a large enough effect; inconclusive = small, poorly fitted or top-dose-only effect, or another doubt; inactive = no such curve, though single readings can be large or run the other way. The entries come from a sample that favours actives as a whole. A call without a number means that no potency is given here. Square brackets hold non-standard residues; d marks the D form. Side chains are listed from the residue outwards. Peptide text beside a SMILES is read from it. * marks the point of attachment. X1 = CCC(C)C(N)C1=NC(C(=O)*)CS1; Orn = NCCC[CH](N)C(=O)O

Molecular target: Glutaminase kidney isoform, mitochondrial (Homo sapiens) (UniProt O94925)
Experiment: qHTS for Inhibitors of Glutaminase (GLS)
Details: GLS enzymatic activity, qHTS titration; series mostly up to 45.5 µM
Excerpt: Glutaminase (GLS) catalyzes the hydrolysis of glutamine into glutamate and ammonia. It plays a critical role in glutaminolysis, which is an important energy source for proliferating cells. It was shown that c-Myc, an oncogenic transcription factor known to regulate microRNAs and to stimulate cell proliferation, increases glutamine metabolism by stimulating the expression of GLS via direct suppression of miR23a and miR23b.
GLS is also thought to play a pathogenic role on HAD using a human HIV-1 infected macrophage system. […] GLS inhibition limits glutamate release and provides neuroprotection against HIV-1 infected macrophages.
The overall goal of this project is to identify small molecule inhibitors of GLS through quantitative high throughput screening (qHTS) of the MLSMR. A validated potent and selective inhibitor can be used as a tool molecule to further study the pharmacology of its target as well as explore its potential therapeutic application in cancer and inflammatory neurological disorders, such as HIV1-associated dementia (HAD) and multiple sclerosis.
NIH Chemical Genomics Center [NCGC]
NIH Molecular Libraries Probe Centers Network [MLPCN]
Assay Submitter (PI): Barbara S. Slusher, Johns Hopkins University
Three 3 uL of hKGA is dispensed into black well 1536-well plates in 45 mM KH2PO4 (pH 8.2), 0.02% Tween-20. Then 23 nL of compounds are added through pin tool transfer. To this, 1 uL of 1mM L-Glutamine and 1 uL of a solution of L-Glutamateoxidase, HRP, Amplex red are added. Plate is centrifuged for 25 sec before an initial fluorescence read is obtained on the ViewLux, after 30 min of RT incubation, the final read is taken on the ViewLux.
Potency is read from the fitted curve at half-maximal effect.

Glutaminase kidney isoform, mitochondrial (Homo sapiens), sequence (O94925 whole entry, looked up, canonical isoform): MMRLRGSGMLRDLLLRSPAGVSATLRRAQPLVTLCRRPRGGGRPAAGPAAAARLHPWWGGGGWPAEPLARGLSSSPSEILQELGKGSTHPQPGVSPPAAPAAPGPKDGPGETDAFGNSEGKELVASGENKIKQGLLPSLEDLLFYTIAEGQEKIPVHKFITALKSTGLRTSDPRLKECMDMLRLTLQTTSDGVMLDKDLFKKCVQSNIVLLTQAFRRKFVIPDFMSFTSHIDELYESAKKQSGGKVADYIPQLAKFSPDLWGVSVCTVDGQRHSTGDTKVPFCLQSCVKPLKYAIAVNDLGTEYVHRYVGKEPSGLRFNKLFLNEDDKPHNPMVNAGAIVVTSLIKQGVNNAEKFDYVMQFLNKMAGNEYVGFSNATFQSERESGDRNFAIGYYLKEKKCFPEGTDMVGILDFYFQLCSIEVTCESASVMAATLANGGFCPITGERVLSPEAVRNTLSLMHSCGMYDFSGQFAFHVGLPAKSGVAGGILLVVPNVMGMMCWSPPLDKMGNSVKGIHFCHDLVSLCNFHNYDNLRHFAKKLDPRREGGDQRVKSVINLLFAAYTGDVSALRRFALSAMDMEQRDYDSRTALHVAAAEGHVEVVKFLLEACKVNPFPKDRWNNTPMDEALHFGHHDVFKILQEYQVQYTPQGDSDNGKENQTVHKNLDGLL

| SMILES | Potency |
| --- | --- |
| C=CC1=C(C(=O)O)N2C(=O)[C@@H](NC(=O)/C(=N\OCC(=O)O)c3csc(N)n3)[C@H]2SC1 | 12.6 µM (active) |
| CC(C)c1ccc(S(=O)(=O)Nc2ccc(O)c(Sc3nc4ccccc4s3)c2)cc1 | inactive |
| O=C(O)/C=C/C(=O)NNc1ccc([N+](=O)[O-])cc1 | 11.2 µM (active) |
| O=C1C(c2[nH]c3ccccc3c2O)=Nc2ccccc21 | inactive |
| Cc1ccnc(-n2sc3ccccc3c2=O)n1 | 10 µM (active) |
| Cc1cccc(C)c1N1CCN(S(=O)(=O)N2CCCCC2)CC1 | inactive |
| CC1(C)[C@H](O[C@H]2O[C@H](C(=O)O)[C@@H](O)[C@H](O)[C@H]2O[C@@H]2O[C@H](C(=O)O)[C@@H](O)[C@H](O)[C@H]2O)CC[C@@]2(C)[C@H]1CC[C@]1(C)[C@H]2C(=O)C=C2[C@H]3C[C@@](C)(C(=O)O)CC[C@]3(C)CC[C@]21C | inactive |
| COCCCn1c(Cc2csc(Nc3cccc(Cl)c3)n2)nnc1SCC(=O)OC1CCCCC1 | 12.6 µM (active) |
| COc1ccc(-c2ccc(=O)n(CC(=O)Nc3ccc(Br)cc3F)n2)cc1 | inactive |
| CCOC(=O)c1sc(NC(=O)/C=C/c2ccc(C(C)C)cc2)c(C(=O)OCC)c1C | inactive |
| Cc1ccc(NC(=O)c2cc(S(=O)(=O)NCCC3=CCCCC3)ccc2F)cc1C | inactive |
| O=C1c2c(O)cccc2[C@@H]([C@@H]2O[C@H](CO)[C@@H](O)[C@H](O)[C@H]2O)c2cc(CO)cc(O)c21 | inactive |
| CCOc1cc2[nH]c(=S)n(Cc3ccc(C(=O)N4CCN(C)CC4)cc3)c(=O)c2cc1OCC | inactive |
| CC(C)CCN(C(=O)Nc1ccc(Cl)c(Cl)c1)C(C)c1cccs1 (stereo not drawn) | inactive |
| CC(C)(O)c1ccccc1CC[C@H](SCC1(CC(=O)O)CC1)c1cccc(/C=C/c2ccc3ccc(Cl)cc3n2)c1 | inactive |
| CCC(C)[C@@H](N)C(=O)O (stereo partly drawn) | inactive |
| Cc1nc2nc(SCC(=O)NC3CCC(C)CC3)nn2c(C)c1Cc1ccccc1Cl (stereo not drawn) | inactive |
| O=C(Cn1nc(C(=O)O)c2ccccc2c1=O)Nc1ccc(F)cc1 | inactive |
| COc1cc(C(=O)N2CCC(c3ccncc3)CC2)cc(OC)c1OC | inactive |
| Cc1cc2nc(NC(=O)c3ccc(S(=O)(=O)N4CCOCC4)cc3)sc2cc1C | inactive |
| COC(=O)CCCCC1=CCC2C(=O)C=C(O)C2C1 (stereo not drawn) | 12.6 µM (active) |
| CC(=O)OC1C([N+]2(C)CCCCC2)C[C@H]2C3CC[C@H]4C[C@H](OC(C)=O)C([N+]5(C)CCCCC5)CC4(C)C3CCC12C (stereo partly drawn) | inactive |

| SMILES | Potency |
| --- | --- |
| COc1ccc(CCNC(=O)CCCCn2c(=O)c3ccccc3n(Cc3ccccc3)c2=O)cc1OC | inactive |
| Cn1c(=O)c2c(nc(NCCNC(=O)c3ccco3)n2Cc2ccccc2F)n(C)c1=O | inactive |
| CC(NC(=O)CCc1cn(Cc2ccccc2Cl)c2ccccc12)c1ccccc1 (stereo not drawn) | inactive |
| CO[C@H]1C[C@@H](O[C@@H]2[C@@H](C)O[C@@H](O[C@@H]3/C(C)=C/CC4C[C@@H](C[C@]5(C=C[C@@H](C)[C@H](C6CCCCC6)O5)O4)OC(=O)[C@@H]4C=C(C)[C@@H](O)[C@H]5OC/C(=C\C=C\[C@@H]3C)[C@]54O)C[C@H]2OC)O[C@@H](C)[C@@H]1O | inactive |
| C=CCn1c(Cn2nnc3ccccc32)nnc1SCC(=O)N/N=C/c1cc(Br)cc(OC)c1O | inactive |
| C/C=C/C=N/NC(=O)c1ccncc1 | inactive |
| CCOc1ccc(N(CC)C(=O)c2cc3c(=O)oc4ccccc4c3s2)cc1 | inactive |
| CCCCCCCCCc1ccc(OCCOCCOCCOCCOCCOCCOCCOCCOCCO)cc1 | inactive |
| Cc1ccc(CN2CCc3nc(N4CCN(C)CC4)ncc3C2)cc1 | inactive |
| CCOc1cc(/C=N/n2cnnc2)c(Br)cc1O | inactive |
| CN(N)c1nc(N2CCCC2)nc(N2CCCC2)n1 | 14.1 µM (active) |
| CCOC(=O)Nc1ccc2c(c1)N(C(=O)CCCl)c1ccccc1[S@]2=O | inactive |
| CN(C)CCCSc1ccccc1NC(=O)/C=C/c1ccccc1 | inactive |
| O=C(OCc1ccccc1)c1ccc(O)cc1 | inactive |
| CC(C)(C)C1C/C(=C/c2ccco2)C(=O)/C(=C/c2ccco2)C1 (stereo not drawn) | 22.4 µM (active) |
| CCOC(=O)CSc1nc2c(c(=O)n(Cc3ccccc3Cl)c(=O)n2C)n1C | 7.94 µM (active) |
| CCC(C)C(N)C1=NC(C(=O)NC(CC(C)C)C(=O)NC(CCC(=O)O)C(=O)NC(C(=O)NCCCCC2NC(=O)C(CC(N)=O)NC(=O)C(CC(=O)O)NC(=O)C(Cc3cnc[nH]3)NC(=O)C(Cc3ccccc3)NC(=O)C(C(C)CC)NC(=O)C(CCCN)NC2=O)C(C)CC)CS1 (stereo not drawn) (cyclo(DNK([Ile-Glu-Leu-X1])[Orn]IFH); configuration not given here) | inactive |
| COc1ccc2c(C)c(CCC(=O)NCc3ccc(OC)c(OC)c3)c(=O)oc2c1 | inactive |
| O=C(O)c1cccc(S(=O)(=O)Nc2ccc(O)cc2Sc2nc3ccccc3s2)c1 | 14.1 µM (active) |
| COc1ccc2oc(C(=O)NCC(Cc3ccccc3)N(C)C)c(C)c2c1 (stereo not drawn) | inactive |
| O=S(O)CNc1ccc(S(=O)(=O)c2ccc(NCS(=O)O)cc2)cc1 | inactive |
| O=c1oc2ccccc2cc1-c1csc(Nc2ccc(O)cc2)n1 | 2.82 µM (active) |

| SMILES | Potency |
| --- | --- |
| COc1cccc(-n2c(SCC(=O)NC3CCCCC3)nc3n[nH]c(C)c3c2=N)c1 | 10 µM (active) |
| Cc1ccc(S(=O)(=O)NC(=O)NN2C[C@H]3CCC[C@@H]3C2)cc1 | inactive |
| CC1(C)OC2CO[C@]3(COS(N)(=O)=O)OC(C)(C)OC3C2O1 (stereo partly drawn) | inactive |
| O=C1CSC(=S)N1/N=C/c1ccc(O)c([N+](=O)[O-])c1 | inactive |
| C=Cc1ccc(C(=O)N2CCCC(CCC(=O)N3CCN(c4ccccn4)CC3)C2)cc1 (stereo not drawn) | 17.8 µM (active) |
| Cn1cnc2c1c(=O)n(Cc1ccccc1C#N)c(=O)n2C | inactive |
| COc1ccc(NC(=O)c2sc3nc[nH]c(=O)c3c2C)cc1 | inactive |
| Cc1cc(NC(=O)c2cccc(Cl)c2)ccc1-c1cc2ccccc2oc1=O | inactive |
| CCN1C(=O)c2cccc3c(S(=O)(=O)Nc4ccccc4O)ccc1c23 | 11.2 µM (active) |
| O=C(O)CCCCC(=O)O | inactive |
| CCCCC(=O)OCC(=O)[C@H]1[C@H](C)C[C@@H]2[C@@H]3C[C@@H](F)C4=CC(=O)C=C[C@]4(C)[C@@]3(F)[C@@H](O)C[C@@]21C | inactive |
| CCOC(=O)c1ccc(NC(=O)CCn2cnnn2)cc1 | inactive |
| Cn1c(=O)n(Cc2c(F)cccc2Cl)c(=O)c2c1nc1n2CCN1c1ccc(F)cc1 | inactive |
| O=C(CCCCn1c(=O)c2ccccc2n(CC(=O)Nc2cccc(C(F)(F)F)c2)c1=O)NCc1ccc2c(c1)OCO2 | inactive |
| Cc1ccc(Cn2c(CNC(=O)Cc3cccc(C)c3)nc3cccnc32)cc1 | inactive |
| CCCN(CC)[C@@H](CC)C(=O)Nc1c(C)cccc1C | inactive |
| CCC(CCC(C)C1CCC2C3CC=C4CC(O)CC[C@@]4(C)C3CC[C@@]12C)C(C)C (stereo partly drawn) | inactive |
| Cn1c(=O)c2c(nc(NCCc3ccccc3)n2Cc2ccccc2Br)n(C)c1=O | inactive |
| Cc1ccc(S(=O)(=O)N2CCc3cc(C(=O)Nc4ccc(Cl)cc4C)ccc32)cc1 | inactive |
| C/C=C1\C2C=C(C)CC1(N)c1ccc(=O)[nH]c1C2 (stereo not drawn) | inactive |
| CCOC(=O)Nc1ccc2c(c1)N(C(=O)CN1CCN3CCCC3C1)c1ccccc1CC2 (stereo not drawn) | inactive |
| COC(=O)[C@@H]1CC2=CC(=O)CC[C@]2(C)[C@@]23O[C@@H]2C[C@@]2(C)[C@@H](CC[C@@]24CCC(=O)O4)[C@H]13 | inactive |

| SMILES | Potency |
| --- | --- |
| COc1cc(OC)cc(C(=O)Nc2cc3nn(-c4ccccc4)nc3cc2Cl)c1 | inactive |
| CCOC(=O)c1ccc(NC(=O)C2CCN(S(=O)(=O)c3ccc4c(c3)CCCC(=O)N4)CC2)cc1 | inactive |
| N#C/C(=C\c1cccc(F)c1)c1nc(-c2cc3c(ccc4ccccc43)oc2=O)cs1 | inactive |
| COc1cc([C@@H]2c3cc4c(cc3[C@@H](O[C@@H]3O[C@@H]5CO[C@@H](C)O[C@H]5[C@H](O)[C@H]3O)[C@H]3COC(=O)[C@H]23)OCO4)cc(OC)c1OP(=O)(O)O | inactive |
| CCCN(CCC)S(=O)(=O)c1ccc(C(=O)Nc2sc3c(c2C(=O)OC)CCN(CC)C3)cc1 | inactive |
| CC1(C)O[C@@H]2C[C@@H]3[C@H]4C[C@@H](F)C5=CC(=O)C=C[C@]5(C)[C@@]4(F)[C@@H](O)C[C@]3(C)[C@]2(C(=O)CO)O1 | inactive |
| CC(=O)c1ccc(S(=O)(=O)NCCC(=O)N2CCN(c3ccccn3)CC2)cc1 | inactive |
| Cc1cccc(NC(=O)CSc2nc(-c3ccco3)cc(C(F)(F)F)n2)c1C | inactive |
| Cn1cnc2c1c(=O)n(Cc1c(Cl)cccc1Cl)c(=O)n2C | 20 µM (active) |
| COc1ccc(OC)c(NC(=O)CSc2nc3cccnc3n2C)c1 | inactive |
| Nc1ccc2nc3c(=O)[nH]c(=S)[nH]c3nc2c1 | 3.16 µM (active) |
| O=C(Nc1ccc(Oc2ccccc2)cc1)C1CCN(S(=O)(=O)c2ccc(Cl)cc2)CC1 | inactive |
| COc1nc(NC2CCCCC2)nc(N2CCCCCC2)n1 | inactive |
| COc1ccc(OC)c(-n2c(=S)[nH]c3cc(C(=O)N4CCCCC4)ccc3c2=O)c1 | inactive |
| CCOC(=O)c1ccccc1NC(=O)CCc1c(C)nc2c(c1C)c(=O)n(C)c(=O)n2C | inactive |
| CCN1C(=O)c2ccccc2S(=O)c2ccc(C(=O)NCc3ccc(F)cc3)cc21 (stereo not drawn) | inactive |
| Cc1ccc(Cl)cc1N1CCN(C(=O)CN2C(=O)COc3ccc(S(=O)(=O)N4CCOCC4)cc32)CC1 | inactive |
| O=[N+]([O-])c1c(NCCO)cc(Sc2nc3ccccc3s2)c2nonc12 | inactive |
| CCOC(=O)C1Nc2ccc(C(F)(F)F)cc2C2C=CCC12 (stereo not drawn) | inactive |
| O=C(O)CC(Cc1ccccc1)C(=O)Nc1ccc([N+](=O)[O-])cc1 (stereo not drawn) | inactive |
| O=C(Nc1cccc(Cl)c1)c1csnn1 | inactive |
| CC(=O)CC(c1ccccc1)C1C(=O)Oc2ccccc2C1=O (stereo not drawn) | inactive |
